The campaign covered roughly 2,300 compounds. About 430 (19%) were called active.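 How the source made its calls: active means mean activation across triplicates above the hit threshold derived in the original primary screen (cut at about 15% in these data); inactive means the rest.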 These entries were drawn from the full list.
These molecules were tested against 5-hydroxytryptamine receptor 2A (Mus musculus) (UniProt P35363) (assay: mouse HTR2A agonists, beta-arrestin recruitment, confirmation, cell-based, luminescence, CHO-K1 PathHunter, triplicate (AID 624381)). Conditions: at 7.6 µM, active compounds read high, DMSO 0%, 30 µM serotonin 100%.
Chain of 5-hydroxytryptamine receptor 2A (Mus musculus) (P35363 whole entry, looked up): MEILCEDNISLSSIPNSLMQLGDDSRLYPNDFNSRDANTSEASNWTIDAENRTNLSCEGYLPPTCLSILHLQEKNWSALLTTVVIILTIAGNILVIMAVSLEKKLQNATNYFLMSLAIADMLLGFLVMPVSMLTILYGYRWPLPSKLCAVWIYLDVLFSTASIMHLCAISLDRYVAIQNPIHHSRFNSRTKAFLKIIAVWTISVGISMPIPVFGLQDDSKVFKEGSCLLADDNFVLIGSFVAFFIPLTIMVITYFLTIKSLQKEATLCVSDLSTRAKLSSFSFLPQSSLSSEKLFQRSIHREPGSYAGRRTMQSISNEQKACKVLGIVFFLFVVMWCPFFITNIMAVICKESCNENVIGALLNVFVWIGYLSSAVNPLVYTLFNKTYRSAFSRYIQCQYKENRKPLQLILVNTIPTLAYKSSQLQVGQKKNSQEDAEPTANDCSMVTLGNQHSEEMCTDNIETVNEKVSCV

Row | SMILES | activation
1 | COc1cccc(NC(=O)CSc2nnc(-c3cccnc3)o2)c1 | -0.15% (inactive)
2 | O=S(=O)(c1ccc(OCC(O)CN2CCN(c3ccccc3Cl)CC2)cc1)N1CCOCC1 (stereo unspecified) | 41.2% (active)
3 | Cc1ccc(NC(=O)CCOc2ccccc2)cc1S(=O)(=O)Nc1ccccc1Cl | 3.02% (inactive)
4 | FC(F)(F)COc1nc(N2CCCCC2)nc(N2CCNCC2)n1 | 8.3% (inactive)
5 | COc1ccc(-c2nc3cc([N+](=O)[O-])ccc3o2)cc1OC | -2.5% (inactive)
6 | C/C(=N\NC(=O)COc1c(C)cccc1C)c1cccs1 | -2.38% (inactive)
7 | Cc1c(C(=O)NCC2CC2)sc(=O)n1Cc1cccc(F)c1 | -3.87% (inactive)
8 | CN(C)[C@@H]1C(=O)C(C(N)=O)=C(O)[C@@]2(O)C(=O)C3=C(O)c4c(O)ccc(Cl)c4[C@@H](O)[C@H]3C[C@@H]12 | 40.1% (active)
9 | Oc1ccc(CN2CCN(c3ncccn3)CC2)cc1 | 101% (active)
10 | COc1ccc(CNC(=O)c2ccc(NS(=O)(=O)c3ccc4[nH]c(=O)[nH]c4c3)cc2)cc1OC | -3.98% (inactive)
11 | CC1(Cc2cccc(C#N)c2)C(=O)Nc2ccc(-c3cccc(C(F)(F)F)c3)cc21 (stereo unspecified) | -0.38% (inactive)
12 | CSc1nsc(SCC(=O)Nc2cc(C(=O)O)ccc2C)n1 | 1.2% (inactive)
13 | O=C(NCc1ccco1)c1cccn2c(=O)c3c4c(sc3nc12)CCCC4 | -1.08% (inactive)
14 | C/C(=N\NC(=S)NC1CCCCC1)c1ccc(C)o1 | 29.7% (active)
15 | CCCCNc1c(-c2cccc(Sc3ccc(OC)cc3)c2)nc2ccccn12 | 5.41% (inactive)
16 | CS(=O)(=O)c1ccc2nc(NC(=O)C3CCCCC3)sc2c1 | -0.86% (inactive)
17 | Cc1ccc(S(=O)(=O)N2CCN(c3ncnc4ccccc34)CC2)cc1 | 9.56% (inactive)
18 | O=C(COC(=O)c1cc(S(=O)(=O)N2CCOCC2)ccc1F)NC1CC1 | -1.03% (inactive)
19 | Cc1cccnc1C(NC(=O)C1CCN(Cc2ccc(Cl)c(Cl)c2)CC1)c1ccc(Cl)cc1 (stereo unspecified) | -7.94% (inactive)
20 | Cc1cc([N+](=O)[O-])ccc1NC1CCCC1 | 13.5% (inactive)
21 | COC(=O)c1cc(N2CCNCC2)nc2ccccc12 | 2.65% (inactive)
22 | COC(=O)Cn1nc(-c2ccccc2)c2cc(Cl)ccc21 | -5.87% (inactive)
23 | COC(=O)[C@]12CCCCC=C1N(CCC1=CCCCC1)C(=O)[C@H](CC(=O)NCC1CCCCC1)C2 | -5.33% (inactive)
24 | OCC1(Cc2ccccc2)CCN(Cc2cc3ccccc3o2)CC1 | 81.8% (active)

Row | SMILES | activation
25 | CC(Nc1ccccc1)c1cccnc1 (stereo unspecified) | -3.04% (inactive)
26 | N#Cc1c(NC(=O)CCCl)sc2c1CCCCC2 | 0.58% (inactive)
27 | O=C(Cc1ccsc1)N1CCN(S(=O)(=O)c2cc(C(F)(F)F)cc(C(F)(F)F)c2)CC1 | -3.88% (inactive)
28 | Cc1[nH]c2ccccc2c1CCN(Cc1cccs1)C(=S)NC(C)(C)C | 4.41% (inactive)
29 | O=C(Nc1cc(=O)[nH]c2ncnn12)c1ccccc1Cl | -5.17% (inactive)
30 | CCn1cc(C(=O)OCC(=O)Nc2cccc(C)c2)c(=O)c2ccc(C)nc21 | -1.9% (inactive)
31 | Cc1oc2cc(Br)c(O)c(Br)c2c1C(=O)c1ccccc1 | -2.71% (inactive)
32 | Cn1c2c(c(=O)n(C)c1=O)C(c1ccc(O)cc1)Nc1ccccc1O2 (stereo unspecified) | -3.78% (inactive)
33 | COC(=O)CC(=O)N1CCN(c2ccc(Cl)c(Cl)c2)CC1 | 13.8% (inactive)
34 | C=CCn1c(=NC(=O)c2cccs2)sc2cc(NC(C)=O)ccc21 | -1% (inactive)
35 | COc1ccc(C(C)=O)cc1COC(=O)Cn1cnc2ccccc2c1=O | 2.93% (inactive)
36 | Cc1ccc2c(c1)NCC(C(=O)NC1CCC(C)CC1)O2 (stereo unspecified) | -3.96% (inactive)
37 | O=C(c1ccco1)N1CCN(CCOc2ccccc2)CC1 | 34.5% (active)
38 | Cc1cc(C(=O)OCC(=O)N2c3ccccc3NC(=O)C2(C)C)c(C)n1-c1ccccc1 | -2.45% (inactive)
39 | CC(C)Oc1ccccc1C(=O)NC(CO)C(=O)O (stereo unspecified) | 0.21% (inactive)
40 | Cc1cc(C)n(S(=O)(=O)c2cccc([N+](=O)[O-])c2)n1 | -4.03% (inactive)
41 | O=C1CC(c2cccc(Cl)c2)CC(O)=C1C=Nc1ccccc1 (stereo unspecified) | -4.5% (inactive)
42 | CCn1c(SCC(=O)N2CCCC2=O)nc2ccccc21 | -2.49% (inactive)
43 | CCOC(=O)[C@]12CCCC=C1N(Cc1ccc3c(c1)OCO3)C(=O)[C@H](CC(=O)NCc1cccs1)C2 | -3.55% (inactive)
44 | COc1ccc2[nH]cc(CCN3C(=O)c4ccc(C(=O)O)cc4C3=O)c2c1 | -1.14% (inactive)
45 | Nc1c(N(Cc2ccco2)C(=O)c2cccc(F)c2)c(=O)[nH]c(=O)n1Cc1ccccc1 | -0.68% (inactive)
46 | CCOc1ccc(/C(O)=C2\C(=O)C(=O)N(c3ccc(OC)cc3)C2c2ccccc2[N+](=O)[O-])cc1 (stereo unspecified) | 1.71% (inactive)
47 | CCCCC(CC)CNC(=O)CCCCn1c(=O)[nH]c2ccsc2c1=O (stereo unspecified) | -3.5% (inactive)
48 | O=C(Cc1ccccc1)n1nc(-c2ccccc2)nc1NCc1ccco1 | 4.58% (inactive)

Row | SMILES | activation
49 | O=C(Nc1ccc2c(c1)[C@@H]1C[C@@H](CC(=O)N3CCCCC3)O[C@@H](CO)[C@@H]1O2)NC1CCCCC1 | -4.45% (inactive)
50 | O=C(Nc1cccc2cccnc12)c1ccc2sc([C@H]3C[C@H](O)[C@@H](CO)O3)nc2c1 | 4.32% (inactive)
51 | CO/N=C/CC(=O)c1ccc(OC)cc1 | -1.94% (inactive)
52 | O=C(O)c1ccc(S(=O)(=O)N2CCC(Cc3ccccc3)CC2)cc1 | -0.19% (inactive)
53 | Cc1ccc(CN2CCN(c3ncccn3)CC2)c(C)c1 | 118% (active)
54 | NNc1cccc(C=Cc2ccccc2)cc1=O | 1.74% (inactive)
55 | O=C(CNCc1cccs1)Nc1cc(S(=O)(=O)N2CCCC2)ccc1Cl | 50.6% (active)
56 | CCOC(=O)c1ccc(NC(=O)Cn2cnc3cc(C)c(C)cc32)cc1 | -2.29% (inactive)
57 | COc1ccc(NS(=O)(=O)c2cc(C(=O)Nc3ccccc3C(=O)O)ccc2C)cc1 | 5.94% (inactive)
58 | COc1ccc(/C(=N\O)c2nccc3cc(OC)c(OC)cc23)cc1OC | -3.02% (inactive)
59 | COc1ccc(/C=N/Nc2ccccc2C(=O)O)cc1 | 4.6% (inactive)
60 | Cc1cccc(CN2CCN(C3CN(Cc4cn(Cc5cc(C)cc(C)c5)nn4)S(=O)(=O)C3)CC2)c1 (stereo unspecified) | 8.35% (inactive)
61 | Fc1ccc2[nH]c3c(N4CCSCC4)ncnc3c2c1 | 3.26% (inactive)
62 | CC(C)c1cc(C(=O)O)on1 | 13.4% (inactive)
63 | N/C(=N\S(=O)(=O)c1cc(C(F)(F)F)cc(C(F)(F)F)c1)c1cccs1 | -1.99% (inactive)
64 | COc1ccccc1Nc1nnc(SC(C)C(=O)NC2CC2)s1 (stereo unspecified) | -1.26% (inactive)
65 | CCCN(CCc1ccccc1)C1CCc2c(O)cccc2C1 (stereo unspecified) | 164% (active)
66 | CCOCCCNC(=O)Cc1cc(=O)[nH]c(=O)[nH]1 | -1.89% (inactive)
67 | CNCC(O)c1ccc(O)c(O)c1 (stereo unspecified) | 136% (active)
68 | CCCC(=O)N=c1sc2cccc(F)c2n1C | -2.76% (inactive)
69 | CSc1ncnc2c1ncn2CCCNCc1cccs1 | -4.72% (inactive)
70 | C[C@@H]1ON(C)[C@H]2C[C@H]3c4cc(N5CCN(C)CC5)ccc4CCN3C(=O)[C@@H]12 | 4.65% (inactive)
71 | COc1cccc(OC)c1OCCN1CCN(C(=O)c2ccco2)CC1 | 78.4% (active)
72 | CC(=O)N1c2ccc(S(=O)(=O)N3CCC(C(=O)NC4CCCCC4C)CC3)cc2CC1C (stereo unspecified) | -5.72% (inactive)

Row | SMILES | activation
73 | CCOC(=O)/C=c1\s/c(=C\c2ccccc2OC)c(=O)n1CC(=O)N1CCOCC1 | -3.42% (inactive)
74 | Cc1ccc2nc(-c3ccncc3)cc(C(=O)Nc3ccncc3)c2c1 | 12.6% (inactive)
75 | Nc1cc(C(=O)N2CCN(c3ccccc3Cl)CC2)ccc1N1CC2CC(C1)c1cccc(=O)n1C2 (stereo unspecified) | -1.89% (inactive)
76 | Cc1ccc(C(=O)N/C(=C/c2cccs2)C(=O)N2CCCCC2)cc1 | -4.44% (inactive)
77 | O=C1CCc2cc(S(=O)(=O)N3CCC(C(=O)NCc4ccccc4Cl)CC3)ccc2N1 | -6.01% (inactive)
78 | CC(=O)c1ccc(OCC(=O)N(C)C2CCS(=O)(=O)C2)cc1 (stereo unspecified) | -3.74% (inactive)
79 | O=C(O)C1C2C=CC(O2)C1C(=O)NCCc1cccc(Cl)c1 (stereo unspecified) | 4.65% (inactive)
80 | CCCCn1c(N)c(N(CC(C)C)C(=O)CSc2ccc([N+](=O)[O-])cc2)c(=O)[nH]c1=O | 0.81% (inactive)
81 | COc1ccc2c(Cl)c(-c3nnco3)sc2c1 | -2.25% (inactive)
82 | COC(=O)[C@@]1(Cc2ccc(F)cc2)[C@H]2c3cc(C(=O)N(C)C)n(CCc4c[nH]c5ccc(OC)cc45)c3C[C@H]2CN1C(=O)c1ccccc1 | 10.9% (inactive)
83 | O=C(NCCCN1CCN(c2ccccc2F)CC1)C1CCC(=O)N1C1CCCCC1 (stereo unspecified) | 41.4% (active)
84 | COCCN(Cc1cc2cc3c(cc2nc1Cl)OCO3)C(=O)c1cccc(C)c1 | 3.25% (inactive)
85 | COc1ccc(C2c3[nH]c4ccccc4c3C[C@H]3C(=O)N(CC(C)C)CC(=O)N23)c(OC)c1 (stereo partly specified) | 0.84% (inactive)
86 | Cc1cccc(CN2CCN(C3CN(Cc4ccccc4)S(=O)(=O)C3)CC2)c1 (stereo unspecified) | 8.09% (inactive)
87 | O=C(OCC(=O)N1CCOCC1)c1ccc2ccccc2c1 | -4.74% (inactive)
88 | Cc1ccc(NC(=O)CSc2nnc(COc3ccccc3C)o2)cc1 | -4.47% (inactive)
89 | COC(=O)c1ccc(CSc2nnc(NC(C)C)s2)cc1 | -5.43% (inactive)
90 | CCOC(=O)c1cc(-c2ccccc2C)n(Cc2cc(C)no2)n1 | 2.4% (inactive)
91 | C=C1C(=O)OC2C1CCC(C)=CCCC1(C)OC21 (stereo unspecified) | -6.24% (inactive)
92 | O=C(c1ccncc1)N1CCN(c2ccc3ccccc3n2)CC1 | 17.1% (active)
93 | Cc1ccccc1CSCC(=O)NC(=O)NC(C)(C)C | -3.39% (inactive)
94 | COc1ccccc1CN1CCN(Cc2cc(OC)c(OC)cc2OC)CC1 | 8.39% (inactive)
95 | COc1ccc(N2CC(C(=O)NCCN3C(=O)S/C(=C\c4cccnc4)C3=O)CC2=O)c(OC)c1 (stereo unspecified) | -1.44% (inactive)
96 | N#CCSc1nn(-c2ccc(F)cc2)c(=S)s1 | -4.94% (inactive)

From PubChem BioAssay AID624381 (The Scripps Research Institute Molecular Screening Center, 2012)
